Screening data deposited in PubChem by NMMLSC.
A selection: hits, their analogues and other compounds. The true share with any hit is near 1.1%.
VLA-4 inh = inhibition in a human VLA-4 binding assay; P13612; inhibition, % (about 7 µM as worked out from the volumes in the protocol); VLA-4 expressing cells, ligand binding flow cytometry; 0.2% of 330,000 active; in the data active = inhibition above about 50%
MEP2-GFP yeast = yeast TOR pathway MEP2-GFP modulation; 0.51% of 330,000 active; AID 2016; GFP response vs DMSO, % at 10 µM; S. cerevisiae MEP2-GFP strain, flow cytometry GFP, 3 h; 100% = DMSO control level;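 active = GFP response versus DMSO above a set limit, roughly screen mean plus 3 SD, cut at about 180% in these data; inconclusive = fewer than 70 cells counted for a yeast strain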;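 note: median GFP fluorescence of the barcode-gated MEP2-GFP cells per well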
AGP1 TOR yeast = modulators of TOR pathway AGP1-GFP in S. cerevisiae. S. cerevisiae AGP1-GFP multiplex flow cytometry, 3 h; GFP as percent of DMSO wells. GFP response vs DMSO, % at 10 µM. 0.02% of 320,000 active. AID 2066;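 active = GFP response relative to DMSO above a set limit, near screen average plus 3 SD, cut at about 150% in these data; inconclusive = fewer than 70 cells counted for the yeast strain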;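 note: median GFP channel fluorescence of the gated AGP1 strain per well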
CIT2-GFP yeast = modulators of TOR pathway CIT2-GFP in S. cerevisiae; S. cerevisiae CIT2-GFP strain, flow cytometry, 3 h; 100 means same as DMSO wells; GFP response vs DMSO, % at 10 µM; 0.065% of 320,000 active;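 active = GFP response relative to DMSO above a set limit, near the screen mean plus 3 SD, cut at about 150% in these data; inconclusive = Fewer than 70 cells measured for a yeast strain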;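 note: ratio of well median GFP fluorescence to mean of DMSO wells on the plate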
LAP4-GFP MLPCN = yeast TOR pathway LAP4-GFP modulation | S. cerevisiae LAP4-GFP multiplex, flow cytometry GFP, 3 h; median GFP as percent of DMSO wells | GFP response vs DMSO, % at 10 µM | 0.34% of 320,000 active | AID 2023;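 active = GFP response vs DMSO above a set limit, about the screen mean plus 3 SD, cut at about 150% in these data; inconclusive = under 70 cell events counted for the yeast strain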
RPL19A-GFP yeast = modulators of TOR pathway RPL19A-GFP in S. cerevisiae | S. cerevisiae RPL19A-GFP strain, flow cytometry, 3 h; hits give low values | percent response vs DMSO, % at 10 µM | 0.3% of 330,000 active | AID 2025;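 active = percent response vs DMSO below 50%; inconclusive = fewer than 70 events counted for the yeast strain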;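 note: median channel GFP fluorescence of the barcoded RPL19A-GFP strain; lower means less RPL19A-GFP as with rapamycin TOR inhibition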
VLA-4 allo CP = human VLA-4 allosteric modulation in cherry picked compounds | 2% of 1,300 active | shares compounds with VLA-4 inh | U937 cells, HUTS-21 LIBS mAb binding, flow cytometry; LDV ligand present at threefold Kd | inhibition, % at 6.7 µM | AID 2813; in the data active = inhibition above about 40%
Of the large screens only hits and unclear results are named; the others gave an inactive call (follow-up assays come after a bar, where shown).

Cc1c(NC(=O)COc2ccccc2Cl)c(=O)n(-c2ccccc2)n1C	none
CC1CCC(NC(=O)Cn2c(=O)oc3ccccc32)CC1 (stereo not drawn)	none | VLA-4 allo CP inactive
C=CCNc1nc(C(F)(F)F)nc2c1nnn2Cc1ccccc1Cl	VLA-4 inh 70 | VLA-4 allo CP inactive
CCOc1ccc(NC(=O)C2CCN(S(=O)(=O)c3ccc4c(c3)C(C)(C)C(=O)N4C)CC2)cc1	none | VLA-4 allo CP inactive
Cc1nn(Cc2noc(C(=O)NCc3ccccn3)n2)c(C)c1Br	none
COc1cc(-c2nnc(SCC(=O)c3ccccc3)o2)cc(OC)c1OC	none
CCOc1cc(N2CCOCC2)c(OCC)cc1NC(=O)c1cc(S(=O)(=O)N2CCOCC2)ccc1F	none
Cc1cc(C)c(C(=O)COC(=O)C2CCN(c3ccc(C(F)(F)F)cn3)CC2)c(C)c1	none
CCOC(=O)C1CCN(C(=O)c2ccccc2NC(=O)C2=C(C)OCCS2)CC1	none
C=CCN(CC=C)C(=S)NC(=O)c1ccc(-c2ccccc2)cc1	none
CCCCN(C(=O)c1cc(-c2ccncc2)nc2ccccc12)c1c(N)n(CC(C)C)c(=O)[nH]c1=O	none
CCc1cc(C(=O)N(CC)CC(=O)Nc2ccc(OC)cc2)sc1C	none
CCc1ccc(C2C3=C(CC(C)(C)CC3=O)Nc3c2c(=O)[nH]c2nc(C)nn32)cc1 (stereo not drawn)	VLA-4 inh 57.0 | VLA-4 allo CP inactive
C=CCn1c(SCC(=O)Nc2c(C)n(C)n(-c3ccccc3)c2=O)nc2ccccc2c1=O	VLA-4 inh 52 | VLA-4 allo CP inactive
COc1ccc(/C=C/C(=O)Nc2ccccc2C(=O)NCC(c2ccc(OC)cc2)N(C)C)cc1 (stereo not drawn)	VLA-4 inh 54 | VLA-4 allo CP inactive
Cc1cc(OCC(=O)NNC(=S)NCC2CCCO2)cc(C)c1Cl (stereo not drawn)	none
O=C(c1ccc(Br)cc1)c1cc([N+](=O)[O-])ccc1N1CCOCC1	none | VLA-4 allo CP inactive
COCCn1c(Cc2ccccc2)nnc1SCc1ccc([N+](=O)[O-])cc1	none | VLA-4 allo CP inactive
CCOC(=O)c1ccc(NC(=O)CCNS(=O)(=O)c2cc(Br)cnc2N)cc1	none
O=C(CN(C(=O)c1csnn1)c1ccccc1Cl)NC1CCCC1	none
Cc1ccccc1C(=O)N1CCC(C(=O)Nc2ccc(C(C)C)cc2)CC1	none | VLA-4 allo CP inactive
Cc1ccc(-c2nn(C(C)(C)C)c3ncnc(NS(=O)(=O)c4ccc([N+](=O)[O-])cc4)c23)cc1	none
COc1ccc(Cl)cc1NC(=O)CN(C)C(=O)Cn1c(=O)oc2ccccc21	none | VLA-4 allo CP inactive
CC(OC(=O)Cc1n[nH]c(=O)c2ccccc12)C(=O)Nc1ccc(F)cc1Cl (stereo not drawn)	none
c1ccc2c(c1)ccc1ncccc12	none
CCCCOC(=O)c1ccc(O)cc1	none
COc1cc2sc(-c3ccc(S(C)(=O)=O)cc3)c(-c3ccc4c(c3)OCO4)c2cc1OC	none (no result: MEP2-GFP yeast, AGP1 TOR yeast, CIT2-GFP yeast, LAP4-GFP MLPCN, RPL19A-GFP yeast)
COc1ccc(CCNC(=O)CCCCC(=O)NCCc2ccc(OC)c(OC)c2)cc1OC	none
Cn1nnnc1Sc1ncnc2scc(-c3cccs3)c12	none
O=C(NCc1ccco1)c1cc(S(=O)(=O)N2CCCc3ccccc32)ccc1Cl	none
O=C(c1ccccc1)c1cc([N+](=O)[O-])ccc1N1CCOCC1	none | VLA-4 allo CP inactive
CCN(CC(=O)NCc1ccc(F)cc1)S(=O)(=O)c1ccc(C)cc1	none | VLA-4 allo CP inactive
O=[N+]([O-])c1ccc(S(=O)(=O)N(CC(O)CN2CCCCC2)c2ccccc2)cc1 (stereo not drawn)	none
Cc1c(NC(=O)c2cc(C(C)C)on2)c(=O)n(-c2ccccc2)n1C	none (no result: VLA-4 inh) | VLA-4 allo CP inactive
